Source: PubChem BioAssay (National Center for Advancing Translational Sciences (NCATS))
D3 ag: qHTS of D3 Dopamine Receptor Agonist: qHTS; D3R DiscoveRx beta-arrestin cells, luminescence, 90 min; max activation, %; 0.58% of 410,000 active; AID 652048, 2013; in the data active means max activation above about 30%; further: 0% is about no effect
Target sequence (P35462 whole entry, looked up): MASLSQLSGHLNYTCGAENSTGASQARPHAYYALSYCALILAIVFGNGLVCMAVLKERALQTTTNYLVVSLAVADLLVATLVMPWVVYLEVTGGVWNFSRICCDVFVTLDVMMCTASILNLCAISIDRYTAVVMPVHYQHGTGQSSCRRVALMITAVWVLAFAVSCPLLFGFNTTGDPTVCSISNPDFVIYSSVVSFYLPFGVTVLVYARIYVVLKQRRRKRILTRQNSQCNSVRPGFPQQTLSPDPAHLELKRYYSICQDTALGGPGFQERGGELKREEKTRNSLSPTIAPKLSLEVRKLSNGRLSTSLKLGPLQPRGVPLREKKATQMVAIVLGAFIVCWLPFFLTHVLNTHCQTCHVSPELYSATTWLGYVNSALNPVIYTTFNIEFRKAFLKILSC
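Agonist-mode cell screen: cells plated at 1500/well and incubated overnight at 37 °C, then exposed to library compounds for 90 min at 37 °C. Detection reagent was added for 30–60 min at room temperature, and luminescence was read.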
D1 antag: Antagonist of Human D 1 Dopamine Receptor: qHTS. activity change, negative = inhibition, % at 10 µM. 3.2% of 360,000 active. HEK293 TREx D1 cells, calcium flux, dopamine EC80; hits give low values. D(1A) dopamine receptor (Homo sapiens), P21728; in the data active means activity change below about -30%; further: on the % scale 0 is the no-effect control and ±100 the full control effect
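After overnight tetracycline induction at 30 C, force-coupled D1 HEK293 cells took up a no-wash calcium dye at room temperature. Compounds were added and monitored 180 s, and the response to EC80 dopamine was then recorded.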
D3 antag: qHTS of D3 Dopamine Receptor Antagonist: qHTS. D(3) dopamine receptor (Homo sapiens), P35462. D3R cells, DiscoveRx beta-arrestin luminescence, antagonist mode; hits give low values. max response, negative = inhibition, %. 2.5% of 360,000 active; in the data active means max response below about -50%; inconclusive means no clear call, values can overlap the other calls; further: on the % scale 0 is the no-effect control and ±100 the full control effect
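Cells plated overnight at 1500 cells/well, then exposed to library compounds with dopamine controls for 90 minutes at 37 degrees C. DiscoveRx reagent added for 30–60 minutes at room temperature; luminescence read, quantitative HTS format.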
D1 ag: Allosteric Agonists of the Human D1 Dopamine Receptor: qHTS; HEK293 T-REx D1 cells, calcium flux, agonist mode; activation, % at 2 µM; 1% of 360,000 active; AID 504660, 2011; in the data active means activation above about 30%; further: 0% is about no effect
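Agonism was scored from calcium flux recorded over 180 s (1 read/s) after pintool compound addition, following a 10-cycle baseline. Cells were inducible force-coupled HEK293 TREx D1, plated overnight at 30 C and loaded with no-wash calcium dye.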
D1 potentiator: Potentiators of Human D1 Dopamine Receptor: qHTS | D(1A) dopamine receptor (Homo sapiens), P21728 | HEK293 TREx D1 cells, calcium flux, dopamine EC20 potentiation | potentiation, % at 10 µM | 0.036% of 360,000 active | AID 504651, 2011; in the data active means potentiation above about 30%; further: 0% is about no effect
* marks the source's active call; other numbers are inactive results; ? = inconclusive; · = no result given. Compounds with a hit are over-represented: about 6.1% of the library has one in this group of screens.

SMILES	D3 ag	D1 antag	D3 antag	D1 ag	D1 potentiator
COc1ccc(N2C(=O)c3ccccc3NC(=O)C2C(=O)NCCc2ccccc2F)cc1 (centres undefined)	8	·	11	·	·
COc1ccc(CCNC(=O)CN(c2ccccc2)S(=O)(=O)N(C)C)cc1	-17	-7	·	-1	2
CCOC(=O)NC(NC(=S)Nc1ccccc1OC)C(Cl)(Cl)Cl (centres undefined)	-7	-3	-26	2	-4
CCCCCCCNC(=O)C1(CC2CC(c3ccccc3)=NO2)CCN(C(=O)OC(C)(C)C)CC1 (centres undefined)	-41	-37*	2	3	-10
CCOc1ccc(OCC)c(NC(=O)CC(C)n2nc(C)cc2C)c1 (centres undefined)	-8	-3	·	1	-5
Cc1ccc2nc(N3CCC(C(=O)NCc4ccc(F)cc4)CC3)[nH]c2c1	-7	-10	·	1	3
Cc1nn(CC(=O)Nc2ccc(OC(F)(F)F)cc2)c(=O)c2c(C)n(-c3ccc(Cl)cc3)nc12	11	5	·	2	-2
O=[N+]([O-])c1ccc(CN2CCN(c3ccc([N+](=O)[O-])cc3)CC2)cc1	-2	-3	-2	7	-3
CSc1ccc(CCNC(=O)c2cc3cc4cc(C)ccc4nc3s2)cc1	-4	10	·	5	-4
CC(C)N(C(=O)CSc1nc2ccc(Cl)cc2[nH]1)c1ccccc1	-2	-44*	·	20	1
CN(c1ccc(OCC(=O)Nc2nc(-c3ccccc3)cs2)cc1)S(=O)(=O)c1ccc(F)cc1	-11	-19	18	4	-3
OCCCNc1ncnc2c1cnn2-c1ccc(Cl)cc1	3	-36*	1	16	-11
CC1Sc2ccc(C#N)cc2N(Cc2cccc(C(F)(F)F)c2)C1=O (centres undefined)	-1	·	-51*	·	·
O=C(Nc1ccc(Oc2cccnc2)cc1)C1CCN(Cc2ccc(F)cc2)CC1	-26	-25	-11	36*	-3
O=C(NC1CC2CCCC(C1)N2Cc1ccccc1)c1cccc(F)c1 (centres undefined)	-19	-9	-106*	5	-10
Cc1ccc(-c2nnc3cccc(Cl)n23)cc1	3	15	-13	2	0
CCn1c(SCC(=O)N2CCc3ccccc32)nnc1-c1c[nH]c2ccccc12	-3	0	18	2	7
CC(=O)Nc1ccc(S(=O)(=O)Oc2ccc3c(c2)C(C)=CC(C)(C)N3)cc1	·	-42*	·	20	-5
CCCCCc1ccc(OCCC[n+]2ccccc2)c(CCCCC)c1	-33	-21	-15	159*	-9
O=C(NCCCN1CCOCC1)c1c(O)c2cc(Br)cc(Br)c2[nH]c1=O	12	-36*	-25	4	-2
O=C(NC(=S)Nc1ccc(Br)c(Cl)c1)C1CC1	-6	-36*	-17	4	-5
COc1ccc(/C=C/S(=O)(=O)NCc2ccccc2)cc1OC	-5	-1	-28	1	-4
COCCNc1c2c(c(C#N)c3nc4ccccc4n13)CCCC2	5	6	7	0	-2
O=C(c1ccccc1F)N1CCC(N2CCCCCC2)CC1	-6	16	?	-3	-10
O=C(Cc1cccs1)Nc1nc(-c2ccc(F)cc2F)cs1	-28	-44*	36	15	8
SMILES	D3 ag	D1 antag	D3 antag	D1 ag	D1 potentiator
CCOc1ccc(C(CC(=O)O)NC(=O)C(c2ccccc2)c2ccccc2)cc1OC (centres undefined)	0	0	-5	1	-5
Cc1ccc(NC(=O)COC(=O)CCc2c(C)nc3ncnn3c2C)cc1	32*	·	-12	·	·
O=S1(=O)CC(N2CCCCC2)CN1CCc1ccccc1 (centres undefined)	0	·	11	·	·
Cc1ccc(S(=O)(=O)N2CCN(CC(=O)Nc3ccnn3C3CCCC3)CC2)cc1	-3	-37*	-16	2	-11
CCOC(=O)C1CCCN(C/C=C/c2ccccc2[N+](=O)[O-])C1 (centres undefined)	-30	-1	-64*	3	-5
Cc1ccccc1C(=O)NC1CC2CCCC(C1)N2Cc1ccc(Cl)cc1 (centres undefined)	-19	-73*	-97*	1	-9
CC(=O)C(Cc1ccccc1)NC(=O)COC(=O)c1cc(S(=O)(=O)N2CCOCC2)ccc1F (centres undefined)	1	·	20	·	·
O=C(CN1CCN(C(=O)CCC(=O)N2CCC(c3ccccc3)=N2)CC1)Nc1ccc(F)cc1	-12	-41*	-16	4	-6
CCc1ccc(CN2CCC(n3nccc3NC(=O)c3ccccc3)CC2)o1	-23	-12	-18	2	-2
CCCCCCCCCCOC(=O)Cn1c(COc2ccccc2)[n+](C)c2ccccc21	-3	-42*	-17	124*	-10
c1cc(OCCCN2CCCCC2)ccc1CN1CCCCC1	-6	6	-17	0	2
CCN1CCN(C(=O)/C=C/c2ccc(C(C)C)cc2)CC1	-20	·	?	·	·
CCCCCC=CCC=CCCCCCCCC(=O)OCC	9	·	·	·	·
CCC(=O)Nc1ccc2c(c1)nc(CCN1CCN(c3ccccc3)CC1)n2C	6	4	-62*	0	-3
Cc1cc2oc(=O)cc(CN3CCN(Cc4ccccc4)CC3)c2cc1Cl	-15	-1	?	6	1
CCOc1cccc2sc(N(CCCN(C)C)C(=O)c3ccc(S(=O)(=O)N(CC)Cc4ccccc4)cc3)nc12	-19	-45*	-18	33*	-2
COc1ccc(NC(=O)CSc2nc(-c3cccs3)cc(C(F)(F)F)c2C#N)cc1	3	-3	·	14	2
Cc1ccc(-c2nc(CSc3nnc(C)n4c3cc3occc34)c(C)o2)cc1	6	-6	·	0	0
OC(c1cc(C(F)(F)F)nc2c(C(F)(F)F)cccc12)C1CCCCN1 (centres undefined)	14	-10	25	160*	34*
Cc1ccc(C)c2[nH]c(=O)c(CN(CCN3CCCC3)C(=O)Nc3ccc(F)cc3)cc12	-9	-36*	-16	2	-8
CCOCC(=O)Nc1cccc(OC)c1	-2	2	?	1	-1
CCN1/C(=C\C=C2\C(=O)N(C)C(=S)N2C)Sc2ccccc21	-6	-6	-2	3	2
CCc1nc2c(OCC3CCCCC3)cccn2c1N(C)C(=O)c1ccccc1F	-4	·	-57*	·	·
O=C(NCc1ccccc1Cl)c1ccc2c(c1)NC(=O)C(CS(=O)(=O)Cc1ccc(F)cc1Cl)N2 (centres undefined)	47*	-20	·	-3	0
COc1ccccc1CNC(=O)C(CCSC)NS(=O)(=O)c1ccc2c(c1)oc(=O)n2C (centres undefined)	-6	4	0	0	9
